SMILES strings stand for the structures. Where “and” joins values, the source holds several entries; their conditions need not be identical. Identical values can stand only once. Some compounds were tested as several samples or in several runs, with calls that do not always agree. Calls of active or inactive are those of the source. How the source made its calls: active means hit-call score of the fitted dose curve at least 0.9, where 1 is the maximum; inactive means score below 0.9.

Here are results for 36 compounds from PubChem BioAssay (EPA / NIEHS).

Sequence of Tumor necrosis factor (Homo sapiens) (P01375 whole entry, looked up): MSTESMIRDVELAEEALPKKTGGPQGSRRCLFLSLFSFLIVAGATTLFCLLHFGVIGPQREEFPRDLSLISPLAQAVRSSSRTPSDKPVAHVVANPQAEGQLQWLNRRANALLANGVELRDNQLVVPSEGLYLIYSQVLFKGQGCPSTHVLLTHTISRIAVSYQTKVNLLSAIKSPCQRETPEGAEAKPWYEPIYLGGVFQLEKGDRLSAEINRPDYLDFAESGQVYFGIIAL

Read-out in one assay: Tumor necrosis factor (Homo sapiens) (UniProt P01375)
The assay is described as follows: BSK_LPS_TNFa: BioMAP Diversity Plus: LPS Assay for Tumour Necrosis Factor alpha (TNFa) Biomarker Activity (AID 2283085).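 On AC50: TNFa protein level quantified by ELISA in the co-culture.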 The conditions noted are these: primary human HUVEC with PBMC; actives raise or lower the signal. The procedure, abridged:
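TNFa was quantified by ELISA in LPS-activated co-cultures of human endothelial cells and PBMC, 24 h post-dosing. Both increases and decreases versus DMSO were fitted.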
On to `O=c1c2ccccc2oc2ccccc12`, for which the outcome was inactive.

Turning to `COCc1c(C(C)C)nc(C(C)C)c(/C=C/[C@@H](O)C[C@@H](O)CC(=O)O)c1-c1ccc(F)cc1`, the result was inactive.

Regarding `O=Nc1ccc(O)cc1`, the outcome was inactive.

For the compound `N#[N+]c1ccc2c(S(=O)(=O)[O-])cccc2c1O`, the result was inactive.

Consider `C#CC1(O)CC[C@H]2[C@@H]3CCC4=CCCC[C@@H]4[C@H]3CC[C@@]21C` (stereo partly drawn), for which the AC50 is 33.3 µM (active).

As for `O=C(Cl)c1cc(C(=O)Cl)cc(C(=O)Cl)c1`, the AC50 is 36.7 µM (active).

Regarding `CC(C)C(=O)C(C)C`, the result was inactive.

Regarding `C=CC(=O)OCC(Br)CBr` (stereo not drawn), the AC50 was 11 µM (active).

As for `CCOC(=O)c1ccccc1C(=C1C=C(Br)C(=O)C(Br)=C1)c1cc(Br)c(O)c(Br)c1`, the AC50 was 19.1 µM (active) and 18.9 µM (active).

Take `c1ccc2c(c1)ccc1ncccc12`: the outcome was inactive.

Turning to `CCCCC(CC)COC(=O)c1ccccc1O` (stereo not drawn), the outcome was inactive.

For `CCCCCCCCCCCCCCCC[N+](C)(C)CC`, the AC50 was 4.58 µM (active).

`COc1ccc2nc(N)sc2c1`: the outcome was inactive.

On to `CC(C)(c1cc(Br)c(OCCO)c(Br)c1)c1cc(Br)c(OCCO)c(Br)c1`, for which the outcome was inactive.

As to `CCCCC/C=C\C/C=C\CCCCCCCC(=O)OC`, the AC50 is 36.1 µM (active).

Consider `Nc1ccc(N)c(Cl)c1`, for which the AC50 is 11.6 µM (active) and the outcome was inactive.

Turning to `CC1OC1C1CCC2(C)OC2C1` (stereo not drawn), the outcome was inactive.

Turning to `C=C[Si](OC(C)=O)(OC(C)=O)OC(C)=O`, the outcome was inactive.

As to `S=C(NC1CCCCC1)NC1CCCCC1`, the result was inactive.

As for `C/C=C\C/C=C/CCCCCCCCOC(C)=O`, the AC50 was 32.4 µM (active).

In the case of `CCCCC(CC)COCC1CO1` (stereo not drawn), the result was inactive.

For the compound `CCO[Si](CCCN=C=O)(OCC)OCC`, the result was inactive.

Turning to `CO[Si](OC)(OC)c1ccccc1`, the outcome was inactive.

`CCCCNc1ccc(NCCCC)c2c1C(=O)c1ccccc1C2=O`: the outcome was inactive.

For `CCO[Si](C)(OCC)OCC`, the outcome was inactive.

For `O=C1CCCN1CCO`, the result was inactive.

As to `CN1C(=O)N(C)C(O)C1O` (stereo not drawn), the result was inactive.

Take `C=CCOc1c(Br)cc(Br)cc1Br`: the outcome was inactive.

Turning to `CCCCCCCCc1ccc(Nc2ccc(CCCCCCCC)cc2)cc1`, the outcome was inactive.

On to `O=C(c1ccc(O)cc1)c1ccc(O)cc1O`, for which the result was inactive.

`CCOc1nc(F)cc2nc(S(=O)(=O)Nc3c(Cl)cccc3C(=O)OC)nn12`: the result was inactive.

With `C=CC=CC=CCCCCC`, the outcome was inactive.

With `c1ccc(-c2ccccn2)nc1`, the result was inactive.

In the case of `C=CCOCC(O)CCl` (stereo not drawn), the result was inactive.

As to `c1ccc2c(c1)ccc1cc3c(ccc4ccccc43)cc12`, the outcome was inactive.

For the compound `O=C(Nc1ccccc1SSc1ccccc1NC(=O)c1ccccc1)c1ccccc1`, the AC50 was 5.18 µM (active).

Read-out in the next assay: Vascular cell adhesion molecule 1 (VCAM1), VCAM1 (gene 7412)
The assay is described as follows: BSK_LPS_VCAM1: BioMAP Diversity Plus: LPS Assay for Vascular cell adhesion molecule 1 (VCAM1) Biomarker Activity (AID 2283086). The conditions noted are these: primary human HUVEC with PBMC; actives raise or lower the signal. The procedure, abridged:
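VCAM-1 quantified by ELISA in an LPS-activated co-culture of human endothelial cells and peripheral blood mononuclear cells, read 24 h post-treatment. Fitted in both directions versus DMSO; parallel SRB staining flags overt cytotoxicity.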
As for `O=c1c2ccccc2oc2ccccc12`, the outcome was inactive.

Turning to `COCc1c(C(C)C)nc(C(C)C)c(/C=C/[C@@H](O)C[C@@H](O)CC(=O)O)c1-c1ccc(F)cc1`, the outcome was inactive.

For the compound `O=Nc1ccc(O)cc1`, the result was inactive.

`N#[N+]c1ccc2c(S(=O)(=O)[O-])cccc2c1O`: the result was inactive.

Turning to `C#CC1(O)CC[C@H]2[C@@H]3CCC4=CCCC[C@@H]4[C@H]3CC[C@@]21C` (stereo partly drawn), the AC50 is 29.9 µM (active).

Turning to `O=C(Cl)c1cc(C(=O)Cl)cc(C(=O)Cl)c1`, the AC50 was 27.8 µM (active).

As for `CC(C)C(=O)C(C)C`, the result was inactive.

`C=CC(=O)OCC(Br)CBr` (stereo not drawn): the AC50 is 10.9 µM (active).

Regarding `CCOC(=O)c1ccccc1C(=C1C=C(Br)C(=O)C(Br)=C1)c1cc(Br)c(O)c(Br)c1`, the AC50 is 20.2 µM (active) and 19.9 µM (active).

Regarding `c1ccc2c(c1)ccc1ncccc12`, the AC50 is 2.69 µM (active).

Turning to `CCCCC(CC)COC(=O)c1ccccc1O` (stereo not drawn), the AC50 is 10 µM (active).

As to `CCCCCCCCCCCCCCCC[N+](C)(C)CC`, the AC50 is 3.79 µM (active).

Turning to `COc1ccc2nc(N)sc2c1`, the result was inactive.

With `CC(C)(c1cc(Br)c(OCCO)c(Br)c1)c1cc(Br)c(OCCO)c(Br)c1`, the half-maximal activity concentration (AC50) is 16.2 µM (active).

Turning to `CCCCC/C=C\C/C=C\CCCCCCCC(=O)OC`, the AC50 was 30 µM (active).

Turning to `Nc1ccc(N)c(Cl)c1`, the AC50 was 5.43 µM (active) and 5.78 µM (active).

For `CC1OC1C1CCC2(C)OC2C1` (stereo not drawn), the result was inactive.

On to `C=C[Si](OC(C)=O)(OC(C)=O)OC(C)=O`, for which the outcome was inactive.

As for `S=C(NC1CCCCC1)NC1CCCCC1`, the outcome was inactive.

With `C/C=C\C/C=C/CCCCCCCCOC(C)=O`, the AC50 is 26.2 µM (active).

`CCCCC(CC)COCC1CO1` (stereo not drawn): the result was inactive.

`CCO[Si](CCCN=C=O)(OCC)OCC`: the outcome was inactive.

As for `CO[Si](OC)(OC)c1ccccc1`, the outcome was inactive.

With `CCCCNc1ccc(NCCCC)c2c1C(=O)c1ccccc1C2=O`, the result was inactive.

As to `CCO[Si](C)(OCC)OCC`, the result was inactive.

As to `O=C1CCCN1CCO`, the result was inactive.

On to `CN1C(=O)N(C)C(O)C1O` (stereo not drawn), for which the outcome was inactive.

Consider `C=CCOc1c(Br)cc(Br)cc1Br`, for which the result was inactive.

As for `CCCCCCCCc1ccc(Nc2ccc(CCCCCCCC)cc2)cc1`, the outcome was inactive.

In the case of `O=C(c1ccc(O)cc1)c1ccc(O)cc1O`, the result was inactive.

With `CCOc1nc(F)cc2nc(S(=O)(=O)Nc3c(Cl)cccc3C(=O)OC)nn12`, the result was inactive.

On to `C=CC=CC=CCCCCC`, for which the outcome was inactive.

As for `c1ccc(-c2ccccn2)nc1`, the outcome was inactive.

Turning to `C=CCOCC(O)CCl` (stereo not drawn), the result was inactive.

For the compound `c1ccc2c(c1)ccc1cc3c(ccc4ccccc43)cc12`, the outcome was inactive.

Regarding `O=C(Nc1ccccc1SSc1ccccc1NC(=O)c1ccccc1)c1ccccc1`, the AC50 was 9.83 µM (active).

In general, AC50 refers to the concentration giving half of the maximal activity seen.
